Records with an inconclusive call do not appear. Activity calls are given as the source filed them. Calls come from the whole dose curve; as a rule, active = well fitted cell-killing curve with a large enough effect; inconclusive = small, poorly fitted or top-dose-only effect, or effect the other way; inactive = no such curve, though single readings can be large or run the other way.
What was measured:
[1] = Quantitative High-Throughput drug screen in 47 multiple myeloma cell lines against the NCATS MIPE library collection: XG1_PLB cell viability assay (AID 1919866); note: nearly all actives have a fitted effect of over 35% in size
How it was run: (§1)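 qHTS format: cells plated (500/well), pin-dosed with MIPE 4.0 compounds, kept 48 h at 37 °C. Readout was CellTiter-Glo luminescence, median RLU.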

[2] = Quantitative High-Throughput drug screen in 47 multiple myeloma cell lines against the NCATS MIPE library collection: VP6_DJ cell viability assay (AID 1919867); note: nearly all actives have a fitted effect of over 40% in size
How it was run: as §1

[3] = Quantitative High-Throughput drug screen in 47 multiple myeloma cell lines against the NCATS MIPE library collection: UTMC2_PLB cell viability assay (AID 1919868); details: CellTiter-Glo ATP luminescence, 48 h; viability (% of DMSO control): at 45.8 µM (top of the series); note: nearly all actives have a fitted effect of over 55% in size;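 for viability (% of DMSO control): 100% = DMSO-only wells and 0% = media-only wells without cells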
How it was run: as §1

[4] = Quantitative High-Throughput drug screen in 47 multiple myeloma cell lines against the NCATS MIPE library collection: PCM6_Riken cell viability assay (AID 1919870); note: nearly all actives have a fitted effect of over 30% in size
How it was run: as §1

[5] = Quantitative High-Throughput drug screen in 47 multiple myeloma cell lines against the NCATS MIPE library collection: RPMI8226_ATCC cell viability assay (AID 1919871); note: nearly all actives have a fitted effect of over 30% in size
How it was run: as §1

[6] = Quantitative High-Throughput drug screen in 47 multiple myeloma cell lines against the NCATS MIPE library collection: OPM2_DSMZ cell viability assay (AID 1919872); note: nearly all actives have a fitted effect of over 30% in size
How it was run: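 Approved and investigational drugs from MIPE 4.0 were added by pin tool to 500 cells per well. After 48 hours at 37C, ATP-based CellTiter-Glo luminescence indicated remaining viability.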

[7] = Quantitative High-Throughput drug screen in 47 multiple myeloma cell lines against the NCATS MIPE library collection: KMS11_JCRBsus cell viability assay (AID 1919873); note: nearly all actives have a fitted effect of over 50% in size
How it was run: as §1

[8] = Quantitative High-Throughput drug screen in 47 multiple myeloma cell lines against the NCATS MIPE library collection: KMS28BM_JCRB cell viability assay (AID 1919874); note: nearly all actives have a fitted effect of over 35% in size
How it was run: as §1

[9] = Quantitative High-Throughput drug screen in 47 multiple myeloma cell lines against the NCATS MIPE library collection: PE2_PLB cell viability assay (AID 1919869); note: nearly all actives have a fitted effect of over 35% in size
How it was run: as §1
Potency is the fitted concentration of half-maximal effect.

SMILES | Potency [1] | Potency [2] | Potency [3] | Potency [4] | Potency [5] | Potency [6] | Potency [7] | Potency [8] | Potency [9] | viability (% of DMSO control) [3]
CC(=O)N1CCN(c2ccc(OCc3nn(C)c(C)c3-c3cccc4c(CCCOc5cc(C)c(Cl)c(C)c5)c(C(=O)O)n(Cc5cccnc5)c34)cc2)CC1 | 5.9 µM (active) | 10.5 µM (active) | 7.43 µM (active) | 16.6 µM (active) | inactive | inactive | 20.9 µM (active) | 9.35 µM (active) | – | –
O=C(Nc1ccc(OC(F)(F)F)cc1)c1sccc1NCc1ccnc2ccccc12 | 5.9 µM (active) | 16.6 µM (active) | 23.5 µM (active) | – | – | 18.7 µM (active) | 7.43 µM (active) | – | 20.9 µM (active) | –
CC=C(C(=CC)c1ccc(O)cc1)c1ccc(O)cc1 | 16.6 µM (active) | 18.7 µM (active) | – | 20.9 µM (active) | – | 18.7 µM (active) | – | – | 20.9 µM (active) | –
Cc1cccc2c1CC[C@H](CN1CCC(c3c(Cl)cccc3Cl)CC1)C[C@@H]2O | 20.9 µM (active) | 14.8 µM (active) | – | 18.7 µM (active) | 16.6 µM (active) | – | 14.8 µM (active) | – | 20.9 µM (active) | –
CN[C@@H]1[C@@H](O)[C@@H](O[C@@H]2[C@@H](O)[C@H](O[C@H]3O[C@H](CN)[C@@H](O)[C@H](O)[C@@H]3O)[C@@H](N)C[C@@H]2NC(=O)[C@@H](O)CN)OC[C@]1(C)O | inactive | inactive | – | inactive | inactive | inactive | 7.43 µM (active) | – | inactive | –
Fc1ccc(CNc2ncnc3ccc(F)cc23)cc1 | 4.69 µM (active) | 5.9 µM (active) | – | – | 5.26 µM (active) | 2.96 µM (active) | 10.5 µM (active) | – | – | –
CCC(C)SSc1ncc[nH]1 (stereo unspecified) | 5.26 µM (active) | – | 8.33 µM (active) | 7.43 µM (active) | 23.5 µM (active) | 5.9 µM (active) | – | 9.35 µM (active) | 3.72 µM (active) | –
C[C@@H]1[C@H](O)[C@@H](C)C=CC=CC=CC=CC=CC=CC=C[C@H](O[C@@H]2O[C@H](C)[C@H](O)[C@H](N)[C@@H]2O)C[C@@H]2O[C@](O)(C[C@@H](O)C[C@@H](O)[C@H](O)CC[C@@H](O)C[C@@H](O)CC(=O)O[C@H]1C)C[C@H](O)[C@@H]2C(=O)O | 2.96 µM (active) | 3.72 µM (active) | – | 3.32 µM (active) | – | – | – | – | – | –
CC(C)CN(C[C@H](O)[C@H](Cc1ccccc1)NC(=O)O[C@H]1CCOC1)S(=O)(=O)c1ccc(N)cc1 | 20.9 µM (active) | 20.9 µM (active) | – | 13.2 µM (active) | inactive | 18.7 µM (active) | – | – | – | –
Cn1c(=O)c(-c2c(Cl)cccc2Cl)cc2cnc(Nc3cccc(C(=O)O)c3)nc21 | 0.296 µM (active) | – | – | 0.0469 µM (active) | inactive | – | inactive | inactive | inactive | 127% (active)
CC(C)n1c(C=C[C@H](O)C[C@H](O)CC(=O)O)c(-c2ccc(F)cc2)c2ccccc21 | 4.69 µM (active) | 16.6 µM (active) | – | – | 18.7 µM (active) | – | 8.33 µM (active) | – | 14.8 µM (active) | –
C[C@@H]1C[C@H]2[C@@H]3CCC4=CC(=O)C=C[C@]4(C)[C@@]3(F)[C@@H](O)C[C@]2(C)[C@@]1(O)C(=O)CO | inactive | – | inactive | inactive | 0.0166 µM (active) | inactive | 0.0132 µM (active) | inactive | inactive | –
CN1CC(=O)N2C(Cc3c([nH]c4ccccc34)[C@H]2c2ccc3c(c2)OCO3)C1=O (stereo partly specified) | inactive | inactive | – | – | – | inactive | inactive | – | inactive | –
O=C(CO)N1CCC(c2[nH]nc(-c3ccc(Cl)cc3)c2-c2ccncn2)CC1 | inactive | 1.05 µM (active) | – | – | – | inactive | – | – | – | –
C[C@@H](NC(=O)c1ncnc(N)c1Cl)c1ncc(C(=O)Nc2cc(C(F)(F)F)c(Cl)cn2)s1 | 10.5 µM (active) | 20.9 µM (active) | – | – | 13.2 µM (active) | 9.35 µM (active) | – | – | – | –
C[C@@H]1O[C@@H](O[C@H]2CC[C@@]3(C)[C@H](CC[C@@H]4[C@H]3C[C@@H](O)[C@]3(C)[C@@H](C5=CC(=O)OC5)CC[C@]43O)C2)C[C@H](O)[C@@H]1O[C@H]1C[C@H](O)[C@H](O[C@H]2C[C@H](O)[C@@H](O)[C@@H](C)O2)[C@H](C)O1 (stereo in doubt) | 0.0605 µM (active) | – | 0.0959 µM (active) | 0.108 µM (active) | 0.215 µM (active) | 0.121 µM (active) | 0.191 µM (active) | 0.0959 µM (active) | 0.215 µM (active) | –
CC[C@H](C)C(=O)O[C@H]1C[C@H](O)C=C2C=C[C@H](C)[C@H](CC[C@@H](O)C[C@@H](O)CC(=O)O)[C@H]21 | inactive | – | inactive | inactive | inactive | inactive | – | – | inactive | –
O=c1[nH]c(=O)n([C@H]2C[C@@H](O)[C@@H](CO)O2)cc1I | inactive | inactive | – | – | – | – | 2.09 µM (active) | inactive | inactive | –
COc1nc(C)cnc1NS(=O)(=O)c1cccnc1-c1ccc(-c2nnco2)cc1 | inactive | – | inactive | inactive | inactive | inactive | inactive | inactive | inactive | –
O=C1C(CCC(O)c2ccc(F)cc2)C(c2ccc(O)cc2)N1c1ccc(F)cc1 (stereo unspecified) | inactive | 3.32 µM (active) | – | – | inactive | inactive | inactive | – | – | –

SMILES | Potency [1] | Potency [2] | Potency [3] | Potency [4] | Potency [5] | Potency [6] | Potency [7] | Potency [8] | Potency [9] | viability (% of DMSO control) [3]
COc1cc(Nc2nc3ccccc3nc2NS(=O)(=O)c2ccc(NC(=O)c3ccc(C)c(OC)c3)cc2)cc(OC)c1 | 13.2 µM (active) | 5.9 µM (active) | – | 2.35 µM (active) | – | – | – | inactive | – | –
CN[C@@H]1CN(c2ccc3c(=O)c(C(=O)O)cn(-c4nccs4)c3n2)C[C@@H]1OC | 7.24 µM (active) | – | 1.29 µM (active) | 3.23 µM (active) | – | – | – | – | 1.82 µM (active) | –
Cc1ccccc1C(C(=O)NC1CCCCC1)N(C(=O)CNc1ccc(C#N)cc1)c1cccc(F)c1 (stereo unspecified) | inactive | inactive | – | – | – | inactive | – | – | inactive | –
CC(C)C[C@@H](N)[C@H](O)C(=O)N[C@H](C(=O)N[C@H](C(=O)N[C@@H](CC(=O)O)C(=O)O)C(C)C)C(C)C | 2.64 µM (active) | 5.26 µM (active) | – | – | – | inactive | inactive | – | 18.7 µM (active) | –
CC1(C)[C@H]2CC[C@]3(C)[C@@H](C(=O)C=C4[C@@H]5C[C@@](C)(C(=O)O)CC[C@]5(C)CC[C@]43C)[C@@]2(C)CC[C@@H]1O | inactive | – | inactive | inactive | inactive | inactive | inactive | inactive | inactive | –
C#C[C@]1(O)CC[C@H]2[C@H]3CCc4cc(OC)ccc4[C@H]3CC[C@@]21C | 14.8 µM (active) | 16.6 µM (active) | – | – | – | inactive | – | – | – | –
CO[C@H]1C=CO[C@@]2(C)Oc3c(C)c(O)c4c(O)c(c(C=NN5CCN(C)CC5)c(O)c4c3C2=O)NC(=O)C(C)=CC=C[C@H](C)[C@H](O)[C@@H](C)[C@@H](O)[C@@H](C)[C@H](OC(C)=O)[C@H]1C | inactive | – | inactive | inactive | inactive | inactive | – | inactive | inactive | –
Cn1cc(-c2ccc3nnc(Sc4ccc5ncccc5c4)n3n2)cn1 | 26.4 µM (active) | 18.7 µM (active) | – | – | – | inactive | inactive | inactive | – | –
CN(C)CCOc1cc(-c2cn[nH]c2)ccc1NC(=O)C1COc2ccccc2O1 (stereo unspecified) | 2.35 µM (active) | – | 6.62 µM (active) | 4.69 µM (active) | inactive | – | – | 5.9 µM (active) | 16.6 µM (active) | –
Cc1cccc(-c2[nH]c(C(C)(C)C)nc2-c2ccc3c(c2)OCO3)n1 | 1.05 µM (active) | – | 0.743 µM (active) | 0.833 µM (active) | 16.6 µM (active) | – | 16.6 µM (active) | 16.6 µM (active) | 1.18 µM (active) | –
CC(C)Oc1cc(Nc2nc(N[C@@H](C)c3ccc(F)cn3)ncc2Cl)[nH]n1 | 14.8 µM (active) | – | 8.33 µM (active) | 7.43 µM (active) | inactive | 16.6 µM (active) | – | – | 6.62 µM (active) | –
COc1ccc2cc1Oc1ccc(cc1)C[C@H]1c3cc(c(OC)cc3CCN1C)Oc1c(OC)c(OC)cc3c1[C@H](C2)N(C)CC3 | 10.5 µM (active) | 11.8 µM (active) | – | – | 6.62 µM (active) | inactive | 14.8 µM (active) | – | – | –
CC(C)=CCCC(C)=CCCC(C)=CCCC(C)=CCCC(C)=CCCC(C)=CCCC(C)=CCCC(C)=CCCC(C)=CCO | inactive | – | inactive | inactive | inactive | inactive | inactive | inactive | inactive | –
CCNC(=O)Nc1ccc(Oc2ncnc(N)c2C=NOC)cc1Cl | 2.96 µM (active) | 3.72 µM (active) | – | – | 18.7 µM (active) | – | 9.35 µM (active) | – | – | –
CC[C@H](NC(=O)[C@H](C)NC)C(=O)N1C[C@@H](O)C[C@H]1Cc1c(-c2[nH]c3cc(F)ccc3c2C[C@H]2C[C@H](O)CN2C(=O)[C@H](CC)NC(=O)[C@H](C)NC)[nH]c2cc(F)ccc12 | 5.9 µM (active) | 3.72 µM (active) | – | 5.9 µM (active) | 1.32 µM (active) | – | inactive | inactive | – | –
Cc1cc(OCCCS(C)(=O)=O)cc(C)c1-c1cccc(COc2ccc3c(c2)OC[C@H]3CC(=O)O)c1 | 16.6 µM (active) | 2.35 µM (active) | – | – | 18.7 µM (active) | – | 18.7 µM (active) | – | – | –
Nc1ccn([C@@H]2O[C@H](CO)[C@@H](O)[C@H]2O)c(=O)n1 | inactive | – | 0.001 µM (active) | inactive | inactive | inactive | inactive | inactive | inactive | –
CN1C(=O)C[C@H](C(=O)N[C@@H](Cc2cnc[nH]2)C(=O)N2CCC[C@@H]2C(N)=O)NC1=O | 10.5 µM (active) | 10.5 µM (active) | – | – | inactive | – | – | 8.33 µM (active) | – | –
COc1cc(CNC(=O)CCCCC=CC(C)C)ccc1O | inactive | inactive | – | inactive | – | inactive | inactive | inactive | – | –
CC(O)=C(C#N)C(=O)Nc1ccc(C(F)(F)F)cc1 | 16.6 µM (active) | – | 33.2 µM (active) | 20.9 µM (active) | 6.62 µM (active) | inactive | – | – | 8.33 µM (active) | –

— PubChem BioAssay (NCATS)
